The text below walks through data of PubChem BioAssay (NCATS).

Molecules are shown by their SMILES. Results filed as inconclusive are left out. Where a call stands in place of a potency, no number is given. Unmarked numbers belong to inactive results. Activity calls are given as the source filed them. Calls come from the whole dose curve; as a rule, active = well fitted cell-killing curve with a large enough effect; inconclusive = small, poorly fitted or top-dose-only effect, or effect the other way; inactive = flat fitted curve, though single readings scatter.
Potency is the fitted concentration of half-maximal effect.

For one experiment, the system named is HeLa. Briefly: Primary qHTS to identify gynecologic anti-cancer compounds using libraries of approved drugs and bioactive compounds (AID 1345084). Note: nearly all actives have a fitted effect of over 55% in size. The conditions noted are these: Gynecologic cancer cell panel viability, ATPlite luminescence, 48 h; series mostly up to 57.5 µM. In outline:
(§1)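 Luminescence from the ATPlite ATP-monitoring reagent indicates viable cell number; lower signal means cytotoxicity. Cells received compound 16 h after seeding and were exposed for 48 h across five concentrations.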
For `CC1OC(OC2C(O)COC(O[C@@H]3[C@@H](O)[C@@H](O)[C@H](OC4C(OC(=O)[C@]56CCC(C)(C)CC5C5=CCC7[C@@]8(C)C[C@H](O)[C@H](OC9OC(CO)C(O)C(O)C9O)[C@@](C)(CO)C8[C@H](O)C[C@@]7(C)[C@]5(C)CC6)OCC(O)C4O)O[C@H]3C)C2O)C(O)C(O)C1O` (some centres undefined), the activity change, negative = cytotoxicity was -4.81% [at 6.55 µM].
Take `CCCSc1nc(N[C@@H]2C[C@H]2c2ccc(F)c(F)c2)c2nnn([C@@H]3C[C@H](OCCO)[C@@H](O)[C@H]3O)c2n1`: the Potency entry is “inactive”.
On to `C[C@H](Oc1cc(-n2cnc3ccc(CN4CCN(C)CC4)cc32)sc1C(N)=O)c1ccccc1C(F)(F)F`, for which the Potency is 5.01 µM (active).
On the same count and under the same terms, then `C[C@@H](O[C@H]1OCCN(Cc2nn(P(=O)(O)O)c(=O)[nH]2)[C@H]1c1ccc(F)cc1)c1cc(C(F)(F)F)cc(C(F)(F)F)c1`, with “inactive”; and `C=C1[C@H]2CC[C@H](C(=O)O)[C@@]23CC[C@H](C3)C1(C)C`, with “inactive”; and `CC(C)(O)C1Cc2c(ccc(C(=O)CCc3ccccc3)c2O)O1` (centres undefined), with 10 µM (active).
As for `Cn1ncc(Cl)c1-c1cc(C(=O)N[C@H](CN)Cc2ccc(F)c(F)c2)sc1Cl`, the Potency result was “inactive”.
Same read-out and setting: then `C/C1=C\[C@@H](C)C[C@@H](C)[C@@H](Cc2cnco2)OC(=O)/C(C)=C/[C@@H](C)C[C@@H](C)[C@@H](Cc2cnco2)OC1=O`, with “inactive”; and `C=CC(=O)N1CCCC(n2nc(-c3ccc(Oc4ccccc4)cc3)c3c(N)ncnc32)C1` (centres undefined), with “inactive”; and `CCC(CC)C(c1ccc(Nc2nc3ccccc3s2)cc1)n1cncn1` (centres undefined), with 35.5 µM (active).
Still for that read-out and setting: then `C=C[C@@]1(C)CCC2C(=CCC3[C@]2(C)CCC[C@@]3(C)C(=O)O)C1` (some centres undefined), with “inactive”; and `COc1ccc(C[C@H]2COC(=O)[C@@H]2Cc2ccc(O[C@@H]3O[C@H](CO)[C@@H](O)[C@H](O)[C@H]3O)c(OC)c2)cc1OC`, with “inactive”; and `CN(C)C(=O)NC1(c2ccccc2)CCN(CCC[C@]2(c3ccc(Cl)c(Cl)c3)CCCN(C(=O)c3ccccc3)C2)CC1`, with “inactive”.
Turning to `CN(C)c1cccc(Oc2cnc(Nc3cccc(O)c3)nc2)c1`, the Potency result was “inactive”.
For `CCCc1cc(C)[nH]c(=O)c1CNC(=O)c1cc(-c2ccc(N3CCN(C(C)C)CC3)nc2)cc2c1cnn2C(C)C`, the Potency result was “inactive”.
The same measure, in the same setting: then `FC(F)(F)c1ccccc1-c1cc(C(F)(F)F)c2nc(C3=NOC4(CCCCC4)C3)[nH]c2c1`, with “inactive”; and `CC(C)NCCCn1c(Sc2cc3c(cc2I)OCO3)nc2c(N)ncnc21`, with “inactive”; and `C=C1CC2OC(=O)C(=C)C2C(OC(=O)/C(C)=C\C)CC2(C)OC1=CC2=O` (centres undefined), with “inactive”.
With `Nc1ncnc2c1nc(Cl)n2C1OC2COP(=O)(O)OC2C1O` (centres undefined), the Potency was 11.2 µM (active).
On the same count and under the same terms, then `O=C(C1CCCCC1)N(CCN1CCN(c2ccccc2O)CC1)c1ccccn1`, with “inactive”; and `Cn1sc(=O)n(Cc2ccccc2)c1=O`, with “inactive”.
The same measure, in the same setting: then `COC(CCc1ccc(O)cc1)CC(=O)CCc1ccc(O)cc1` (centres undefined), with “inactive”.
In the case of `NCC1CCN(c2nccc(-c3ccc4ccccc4c3)n2)CC1`, the Potency was 14.1 µM (active).
For the compound `C[C@@H](N[C@H]1CCCC[C@@H]1NC(=O)c1ccc(Cl)cc1)c1cccc2ccccc12`, the Potency result was “inactive”.
Turning to `O=C(Nc1nc2cc(C(F)(F)F)cc(NC3CC3)n2n1)c1cccnc1`, the Potency is 12.6 µM (active).
On to `C/C=C(/C)C(=O)O[C@H]1[C@H](OC(=O)/C(C)=C\C)[C@@]23C(CC1(C)C)[C@]1(CCC4[C@@]5(C)CC[C@H](O[C@@H]6O[C@H](C(=O)O)[C@@H](O)[C@H](O[C@@H]7O[C@H](CO)[C@H](O)[C@H](O)[C@H]7O[C@@H]7O[C@@H](C)[C@H](O)[C@@H](O)[C@H]7O[C@@H]7OC[C@@H](O)[C@H](O)[C@H]7O)[C@H]6O[C@@H]6O[C@H](CO)[C@H](O)[C@H](O)[C@H]6O)C(C)(C)C5CC[C@@]4(C)[C@]1(C)C[C@H]2O)O[C@H]3O` (some centres undefined), for which the activity change, negative = cytotoxicity is 16.8% [at 6.55 µM].
For `CN1CCC(NC(=O)c2cc(-c3c(O)cc(O)cc3Oc3ccc([N+](=O)[O-])cc3)on2)CC1`, the Potency result is “inactive”.
`Nc1nc2c(ncn2C2OC3COP(=O)(O)OC3C2O)c(=O)[nH]1` (centres undefined): the Potency entry was “inactive”.
Regarding `Cn1ncnc1[C@H]1c2n[nH]c(=O)c3cc(F)cc(c23)N[C@@H]1c1ccc(F)cc1`, the Potency result is “inactive”.
On the same count and under the same terms, then `CC(F)(F)CN1CCOc2c(nn(-c3ccccc3Cl)c2-c2ccc(Cl)cc2)C1=O`, with “inactive”; and `CN[C@@H]1[C@H](O[C@H]2[C@H](O[C@@H]3[C@@H](O)[C@H](O)[C@@H](N=C(N)N)[C@H](O)[C@H]3N=C(N)N)O[C@@H](C)[C@]2(O)CO)O[C@@H](CO)[C@H](O)[C@H]1O`, with “inactive”.

Another experiment relates to Hek293T. The experiment is described as above. The conditions noted are these: Gynecologic cancer cell panel viability, ATPlite luminescence, 48 h, control line for the selectivity index; series mostly up to 57.5 µM. In outline: as §1
For `CC1OC(OC2C(O)COC(O[C@@H]3[C@@H](O)[C@@H](O)[C@H](OC4C(OC(=O)[C@]56CCC(C)(C)CC5C5=CCC7[C@@]8(C)C[C@H](O)[C@H](OC9OC(CO)C(O)C(O)C9O)[C@@](C)(CO)C8[C@H](O)C[C@@]7(C)[C@]5(C)CC6)OCC(O)C4O)O[C@H]3C)C2O)C(O)C(O)C1O` (some centres undefined), the activity change, negative = cytotoxicity is -17.3% [at 6.55 µM].
With `CCCSc1nc(N[C@@H]2C[C@H]2c2ccc(F)c(F)c2)c2nnn([C@@H]3C[C@H](OCCO)[C@@H](O)[C@H]3O)c2n1`, the Potency result was “inactive”.
Still for that read-out and setting: then `C[C@@H](O[C@H]1OCCN(Cc2nn(P(=O)(O)O)c(=O)[nH]2)[C@H]1c1ccc(F)cc1)c1cc(C(F)(F)F)cc(C(F)(F)F)c1`, with “inactive”; and `COC1CC(=O)C23C(=O)NC(Cc4c[nH]c5ccccc45)C2C(C)C2(C)OC2C3/C=C/CC(C)CC1O` (centres undefined), with “inactive”; and `Cc1cc(OCCCS(C)(=O)=O)cc(C)c1-c1cccc(COc2ccc(C3=CC(=O)NS3=O)cc2)c1` (centres undefined), with “inactive”.
Still for that read-out and setting: then `C=C1[C@H]2CC[C@H](C(=O)O)[C@@]23CC[C@H](C3)C1(C)C`, with “inactive”; and `CC(C)(O)C1Cc2c(ccc(C(=O)CCc3ccccc3)c2O)O1` (centres undefined), with 11.2 µM (active); and `C=CC(=O)N1CCCC(n2nc(-c3ccc(Oc4ccccc4)cc3)c3c(N)ncnc32)C1` (centres undefined), with “inactive”.
On the same count and under the same terms, then `C=C[C@@]1(C)CCC2C(=CCC3[C@]2(C)CCC[C@@]3(C)C(=O)O)C1` (some centres undefined), with “inactive”; and `CN(C)c1cccc(Oc2cnc(Nc3cccc(O)c3)nc2)c1`, with “inactive”; and `CCCc1cc(C)[nH]c(=O)c1CNC(=O)c1cc(-c2ccc(N3CCN(C(C)C)CC3)nc2)cc2c1cnn2C(C)C`, with “inactive”.
For `FC(F)(F)c1ccccc1-c1cc(C(F)(F)F)c2nc(C3=NOC4(CCCCC4)C3)[nH]c2c1`, the Potency entry was “inactive”.
Still for that read-out and setting: then `Nc1ncnc2c1nc(Cl)n2C1OC2COP(=O)(O)OC2C1O` (centres undefined), with 10 µM (active).
Same read-out and setting: then `O=C(C1CCCCC1)N(CCN1CCN(c2ccccc2O)CC1)c1ccccn1`, with “inactive”; and `COC(CCc1ccc(O)cc1)CC(=O)CCc1ccc(O)cc1` (centres undefined), with “inactive”; and `C[C@@H](N[C@H]1CCCC[C@@H]1NC(=O)c1ccc(Cl)cc1)c1cccc2ccccc12`, with “inactive”.
Same read-out and setting: then `COC(=O)CC1OC(C)C2=C(O)c3c(O)cccc3C(=O)C23OC13` (centres undefined), with 10 µM (active).
As to `CN1CCC(NC(=O)c2cc(-c3c(O)cc(O)cc3Oc3ccc([N+](=O)[O-])cc3)on2)CC1`, the Potency was 1 µM (active).
In the case of `Nc1nc2c(ncn2C2OC3COP(=O)(O)OC3C2O)c(=O)[nH]1` (centres undefined), the Potency entry is “inactive”.
The same measure, in the same setting: then `Cn1ncc(Cl)c1-c1cc(C(=O)N[C@H](CN)Cc2cccc(F)c2)sc1Cl`, with 2.82 µM (active); and `Cn1ncnc1[C@H]1c2n[nH]c(=O)c3cc(F)cc(c23)N[C@@H]1c1ccc(F)cc1`, with “inactive”.
On the same count and under the same terms, then `CC(F)(F)CN1CCOc2c(nn(-c3ccccc3Cl)c2-c2ccc(Cl)cc2)C1=O`, with “inactive”; and `CN[C@@H]1[C@H](O[C@H]2[C@H](O[C@@H]3[C@@H](O)[C@H](O)[C@@H](N=C(N)N)[C@H](O)[C@H]3N=C(N)N)O[C@@H](C)[C@]2(O)CO)O[C@@H](CO)[C@H](O)[C@H]1O`, with “inactive”.
